The record followed here is PubChem BioAssay (NCI).

About 83,000 compounds went through this panel and 20% of them were active in at least one assay; those are over-represented in the sample as a whole.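 In brief: 96-well plates, 48 h treatment, single concentration, percent growth endpoint.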 A number with no mark means an inactive call. Calls of active or inactive are those of the source. The calls were made as follows: active = growth percent below 10; inactive = the rest.

What all share (experiment): NCI-60 one-dose screen, 48 h (100 = growth as untreated, 0 = no growth, -100 = all killed)
Details in all cases: 10 µM

For experiment [1], the system named is SR leukemia.
In experiment [2] the test system is RPMI-8226 leukemia.
In experiment [3] the test system is OVCAR-8 ovarian.
Experiment [4] deals with OVCAR-5 ovarian.
Experiment [5] relates to OVCAR-4 ovarian.
In experiment [6] the test system is SK-OV-3 ovarian.
Experiment [7] deals with IGROV1 ovarian.
The subject of experiment [8] is OVCAR-3 ovarian.
In experiment [9] the test system is HS 578T breast.
The subject of experiment [10] is NCI/ADR-RES ovarian.

In the case of `C=CC(=O)OCCCCCCCC`, the growth in experiment [1] was 82.6%; in experiment [2] it was 104%; in [3], 105%; in experiment [4] it was 101%; in experiment [5] it was 109%; in [6] it was 108%. The growth was 114% in experiment [7] and 103% in experiment [8].

Consider `CCCCC/C=N/Nc1nc(C)cc(=O)[nH]1`, for which the growth in experiment [1] is 90.4%; in experiment [2], 119%; in experiment [3] it was 100%; in experiment [4] it was 104%; in experiment [5] it was 107%; in [6] it was 113%. Moreover, the growth is 109% in experiment [7], 114% in experiment [8] and 101% in [9].

On to `O=c1cc(-c2ccccc2)[nH]c2c1CCCC2`, for which the growth was 30.5% in experiment [1]; 21.3% in [2]; 39.7% in [3]; 39.3% in [4]; 49.8% in [5]; 25.8% in experiment [6]. In addition, the growth in [7] is 44.3%; in experiment [8], 15.9%; in [9], 16.3%.

With `O=C(O)C(Cc1ccccc1)C(=O)O`, the growth in experiment [1] was 101%; in experiment [2], 109%; in [3] it was 109%; in experiment [4] it was 111%; in [5], 96.3%; in experiment [6], 103%. Moreover, the growth in experiment [7] was 113%; in experiment [8], 110%; in [9], 104%; in experiment [10], 106%.

On to `Cc1cc(OCCO)cc(C)c1Cl`, for which the growth in [1] is 124%; in [2] it was 102%; in [3], 106%; in experiment [4] it was 115%; in experiment [5], 122%; in [6], 117%. Also, the growth was 113% in experiment [7], 118% in experiment [8] and 104% in [9].

Regarding `Cc1ccc(C(O)C2CC2)cc1` (stereo not given), the growth in experiment [1] is 91.7%; in experiment [2] it was 99.3%; in [3] it was 94.1%; in experiment [4], 94%; in [5] it was 105%; in [6] it was 106%. Moreover, the growth in experiment [7] is 96.8%; in experiment [8], 106%; in [9], 104%; in experiment [10], 107%.

Consider `Cc1ccc(CCCC(=O)O)c(C)c1`, for which the growth in experiment [1] was 96.7%; in experiment [2], 97.8%; in experiment [3], 97.4%; in [4], 94.5%; in experiment [5], 97.6%; in experiment [6] it was 97.7%. For the same compound, the growth in [7] is 108%; in [8], 108%; in [9], 108%; in [10] it was 107%.

As for `S=C(Nc1ccccc1)N1CCCCC1`, the growth in [1] was 105%; in experiment [2] it was 110%; in [3] it was 99.4%; in [4], 90.1%; in experiment [5], 111%; in [6], 107%. Further, the growth in experiment [7] is 100%; in [8], 110%; in [9] it was 102%; in experiment [10], 107%.

Take `Cc1ccc(O)c(C(=O)c2ccccc2)c1`: the growth was 113% in experiment [1]; 113% in experiment [2]; 111% in [3]; 96.3% in experiment [4]; 110% in [5]; 119% in experiment [6]. Further, the growth in experiment [7] was 113%; in experiment [8] it was 104%; in experiment [9] it was 108%; in experiment [10] it was 105%.

In the case of `O=[N+]([O-])c1ccc(CO)cc1`, the growth in experiment [1] was 99.5%; in [2] it was 112%; in experiment [3] it was 109%; in [4] it was 105%; in experiment [5], 104%; in [6], 93.7%. For the same compound, the growth in experiment [7] is 112%; in experiment [8], 113%; in experiment [9], 98.9%; in [10], 107%.

Consider `CC(=O)c1ccc(N=C(C#N)C2=C(O)c3ccccc3C2=O)cc1`, for which the growth is 91.1% in [1]; 117% in [2]; 103% in [3]; 119% in [4]; 108% in [5]; 95% in experiment [6]. Also, the growth is 115% in experiment [7], 112% in [8], 107% in [9] and 105% in [10].

With `COc1cc(C(N)=O)cc(OC)c1OC`, the growth was 93.3% in experiment [1]; 106% in experiment [2]; 98.1% in experiment [3]; 98.1% in experiment [4]; 110% in [5]; 111% in [6]. Also, the growth in experiment [7] was 108%; in experiment [8], 117%; in [9], 106%; in [10] it was 101%.

`Cc1cc(C(C)(C)C)cc(C)c1Br`: the growth in [1] is 84.9%; in experiment [2] it was 95.1%; in experiment [3] it was 111%; in experiment [4], 105%; in experiment [5], 115%; in experiment [6], 108%. Further, the growth in experiment [7] is 112%; in experiment [8] it was 120%; in experiment [9], 99.6%; in experiment [10], 111%.

For `N#CCCc1ccc(O)cc1`, the growth in experiment [1] was 94.6%; in experiment [2], 102%; in experiment [3] it was 93.9%; in [4], 95.6%; in [5] it was 111%; in experiment [6], 106%. For the same compound, the growth is 116% in [7], 110% in experiment [8], 102% in experiment [9] and 116% in experiment [10].

In the case of `CCOc1ccc(I)cc1`, the growth in [1] was 114%; in experiment [2], 131%; in experiment [3] it was 96.7%; in [4], 94%; in experiment [5], 109%; in experiment [6], 110%. Also, the growth in experiment [7] is 117%; in [8], 116%; in experiment [9], 111%; in experiment [10] it was 101%.

For the compound `Cc1ccc(Cl)cc1NC(=O)N(C)CCO`, the growth in experiment [1] was 113%; in experiment [2], 97.4%; in experiment [3] it was 112%; in experiment [4], 111%; in experiment [5], 136%; in experiment [6] it was 114%. Also, the growth in [7] was 93%; in [8], 130%; in experiment [9] it was 236%; in experiment [10] it was 112%.

On to `C[N+](C)=c1ccc2nc3c(cc(Nc4ccccc4)c4ccccc43)oc-2c1`, for which the growth was 22.1% in experiment [1]; 31.7% in experiment [2]; 54.4% in experiment [3]; 80.7% in [4]; 21.3% in experiment [5]; 65.3% in experiment [6]. Moreover, the growth is 67.3% in experiment [7], -28.6% (active) in experiment [8], 63.6% in [9] and 57.3% in [10].

For the compound `CCCCC(O)c1ccccc1` (stereo not given), the growth is 98% in [1]; 108% in experiment [2]; 93.8% in [3]; 115% in experiment [4]; 100% in experiment [5]; 95.4% in experiment [6]. In addition, the growth was 110% in experiment [7], 109% in experiment [8], 116% in experiment [9] and 99.3% in experiment [10].

For `COCCOCCCl`, the growth in [1] is 108%; in [2], 115%; in experiment [3], 110%; in experiment [4], 106%; in [5] it was 105%; in experiment [6], 109%. The growth was 116% in experiment [7], 111% in experiment [8], 102% in experiment [9] and 109% in experiment [10].

For the compound `C=CC(O)CCC` (stereo not given), the growth is 92.4% in experiment [1]; 103% in experiment [2]; 101% in experiment [3]; 103% in experiment [4]; 95.6% in [5]; 108% in [6]. For the same compound, the growth in experiment [7] was 121%; in [8] it was 113%; in experiment [9], 110%; in experiment [10] it was 103%.

On to `O=C(N/N=C/c1ccccc1O)Nc1nn[nH]n1`, for which the growth in experiment [1] was 102%; in experiment [2], 95.6%; in [3] it was 101%; in [4], 92.3%; in experiment [5] it was 102%; in experiment [6] it was 113%. Moreover, the growth in [7] was 111%; in [8] it was 116%; in [9] it was 99%; in experiment [10], 109%.

Take `Cc1ccccc1N=C(c1ccccc1)C1C(=O)c2ccccc2C1=O`: the growth was 27% in experiment [1]; 59.9% in experiment [2]; 97.4% in experiment [3]; 103% in [4]; 101% in experiment [5]; 61.8% in experiment [6]. The growth in experiment [7] was 55.3%; in experiment [8], 71.9%; in [9] it was 83%; in experiment [10], 80.2%.

Take `CCCCOC(=O)c1ccc(C(C)C)cc1`: the growth in experiment [1] was 102%; in experiment [2], 110%; in experiment [3], 106%; in experiment [4], 102%; in experiment [5], 102%; in experiment [6], 90.4%. The growth in experiment [7] is 100%; in [8] it was 106%; in [9], 108%; in experiment [10], 97.3%.

As for `NC(=S)NN=C1CCCC1`, the growth in experiment [1] was 88%; in experiment [2], 72.6%; in experiment [3] it was 68.8%; in [4], 115%; in experiment [5], 74.4%; in experiment [6] it was 110%. Further, the growth was 93.4% in experiment [7], 47.6% in experiment [8], 95.5% in [9] and 42.9% in experiment [10].

For `OCC1OC(OC2C(O)C(CO)OC2(CO)OC2OC(CO)C(O)C(O)C2O)C(O)C(O)C1O` (stereo not given), the growth in experiment [1] is 106%; in experiment [2], 97.9%; in [3] it was 113%; in experiment [4], 107%; in experiment [5], 100%; in experiment [6], 108%. Besides, the growth was 123% in [7], 121% in [8], 110% in experiment [9] and 107% in experiment [10].

Turning to `Nc1ccc(CC(=O)O)c(N)c1`, the growth in experiment [1] was 95.2%; in experiment [2] it was 104%; in experiment [3] it was 106%; in experiment [4], 96.1%; in [5] it was 98.6%; in [6], 93%. Moreover, the growth in experiment [7] is 106%; in experiment [8], 97.2%; in experiment [9], 96.7%; in [10], 96.5%.

Consider `OCC(O)C(O)C(O)C(O)/C=N/O` (stereo not given), for which the growth is 102% in [1]; 94.9% in [2]; 97.6% in [3]; 109% in experiment [4]; 104% in experiment [5]; 87.2% in experiment [6]. Moreover, the growth in experiment [7] is 107%; in experiment [8], 113%; in experiment [9], 103%; in [10] it was 103%.

As to `O=[N+]([O-])c1ccc(O)c(S(=O)(=O)O)c1`, the growth was 98% in experiment [1]; 105% in experiment [2]; 94.4% in experiment [3]; 93.2% in [4]; 108% in [5]; 110% in [6]. Also, the growth in [7] was 130%; in experiment [8] it was 109%; in experiment [9] it was 103%; in [10], 109%.

With `COc1ccccc1NC(=O)c1cc2cc(Br)ccc2cc1O`, the growth was -5.13% (active) in [1]; -29.6% (active) in [2]; 9.55% (active) in experiment [3]; 104% in experiment [4]; 18.7% in experiment [5]; 1.19% (active) in experiment [6]. In addition, the growth in experiment [7] was -46% (active); in experiment [8], 4.13% (active); in [9], 6.12% (active); in experiment [10], 5.05% (active).

Consider `COc1cc(C2c3cc4c(cc3C3OC(=O)C2C3CO)OCO4)cc(OC)c1OC` (stereo not given), for which the growth is 4.01% (active) in experiment [1]; 18.3% in experiment [2]; 3.3% (active) in [3]; 27.1% in experiment [4]; 28.3% in experiment [5]; -7.31% (active) in experiment [6]. The growth was 13.7% in [7], -21.9% (active) in experiment [8], 33.8% in experiment [9] and -2.7% (active) in [10].

`Cc1cc2ccccc2c(O)c1C#N`: the growth in experiment [1] was 108%; in [2] it was 97.4%; in experiment [3], 99.7%; in [4], 103%; in experiment [5] it was 114%; in experiment [6], 89.4%. In addition, the growth in experiment [7] is 114%; in [8], 108%; in [9] it was 108%; in [10], 96%.
